Assay results as given in the supplement of paper PMC7411054.
Where a name gives a salt, the structure may show the parent alone.

Tests used:
Details in all cases: treatment time: 24 h
A549-ACTB-RAB5A [1] = assay: lowest phenotypically active concentration; higher = less potent
Method in brief: (§1)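 Cells from fifteen gene-edited reporter lines (A549, HepG2 and WPMY1) were treated for 24 h at 0.3, 1, 3 or 9 µM and imaged live, four wells per condition. Features were normalised per well to solvent control wells. A condition deviated if ≥3 of 4 wells passed the 95th percentile of control Euclidean distances and was reproducible if its median replicate Pearson correlation beat the 95th percentile of non-replicates; phenotypic activity needed both.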

A549-CANX-COX4 [2] = assay: as above
Method in brief: as §1

A549-GM130-SQSTM1 [3] = assay: as above
Method in brief: as §1

A549-TP53BP1-CLTA [4] = assay: as above
Method in brief: as §1

A549-TUBA1B-RELA [5] = assay: as above
Method in brief: as §1

HepG2-GM130-SQSTM1 [6] = assay: as above
Method in brief: as §1

A549-ACTB-RAB5A [7] = assay: phenotypically active (imaging signature differs from DMSO and reproducible) at any of 0.3-9 uM (binary (1 = active, 0 = inactive)); higher = active
Method in brief: as §1

A549-CANX-COX4 [8] = assay: as above
Method in brief: as §1

A549-GM130-SQSTM1 [9] = assay: as above
Method in brief: as §1

A549-TP53BP1-CLTA [10] = assay: as above
Method in brief: as §1

A549-TUBA1B-RELA [11] = assay: as above
Method in brief: as §1

HepG2-ACTB-RAB5A = assay: as above
Method in brief: as §1

HepG2-CANX-COX4 = assay: as above
Method in brief: as §1

HepG2-GM130-SQSTM1 [12] = assay: as above
Method in brief: as §1

HepG2-TP53BP1-CLTA = assay: as above
Method in brief: as §1

HepG2-TUBA1B-RELA = assay: as above
Method in brief: as §1

WPMY1-CANX-COX4 = assay: as above
Method in brief: as §1

WPMY1-GM130-SQSTM1 = assay: as above
Method in brief: as §1

WPMY1-TP53BP1-CLTA = assay: as above
Method in brief: as §1

WPMY1-TUBA1B-RELA = assay: as above
Method in brief: as §1

| SMILES | lowest phenotypically active concentration (A549-ACTB-RAB5A [1]) | lowest phenotypically active concentration (A549-CANX-COX4 [2]) | lowest phenotypically active concentration (A549-GM130-SQSTM1 [3]) | lowest phenotypically active concentration (A549-TP53BP1-CLTA [4]) | lowest phenotypically active concentration (A549-TUBA1B-RELA [5]) | lowest phenotypically active concentration (HepG2-GM130-SQSTM1 [6]) | phenotypically active (A549-ACTB-RAB5A [7]) | phenotypically active (A549-CANX-COX4 [8]) | phenotypically active (A549-GM130-SQSTM1 [9]) | phenotypically active (A549-TP53BP1-CLTA [10]) | phenotypically active (A549-TUBA1B-RELA [11]) | phenotypically active (HepG2-ACTB-RAB5A) | phenotypically active (HepG2-CANX-COX4) | phenotypically active (HepG2-GM130-SQSTM1 [12]) | phenotypically active (HepG2-TP53BP1-CLTA) | phenotypically active (HepG2-TUBA1B-RELA) | phenotypically active (WPMY1-CANX-COX4) | phenotypically active (WPMY1-GM130-SQSTM1) | phenotypically active (WPMY1-TP53BP1-CLTA) | phenotypically active (WPMY1-TUBA1B-RELA) |
| --- | --- | --- | --- | --- | --- | --- | --- | --- | --- | --- | --- | --- | --- | --- | --- | --- | --- | --- | --- | --- |
| O=C(CCCCCN1C(=O)c2cccc3cccc(c23)C1=O)NO [Scriptaid] | ≤ 0.3 µM | 1 µM | ≤ 0.3 µM | 1 µM | ≤ 0.3 µM | ≤ 0.3 µM | 1 (active) | 1 (active) | 1 (active) | 1 (active) | 1 (active) | 1 (active) | 1 (active) | 1 (active) | 1 (active) | 1 (active) | 1 (active) | 1 (active) | 1 (active) | 1 (active) |
| COc1cc(N2CCN(C)CC2)ccc1Nc1nccc(-c2cn(C)c3cnccc23)n1 | 1 µM | 9 µM | 3 µM | 1 µM | 1 µM | 1 µM | 1 (active) | 1 (active) | 1 (active) | 1 (active) | 1 (active) | 1 (active) | 1 (active) | 1 (active) | 1 (active) | 1 (active) | 1 (active) | 1 (active) | 1 (active) | 1 (active) |
| CC[C@H](CO)Nc1nc(NCc2ccc(-c3ccccn3)cc2)c2ncn(C(C)C)c2n1 | ≤ 0.3 µM | ≤ 0.3 µM | ≤ 0.3 µM | ≤ 0.3 µM | ≤ 0.3 µM | ≤ 0.3 µM | 1 (active) | 1 (active) | 1 (active) | 1 (active) | 1 (active) | 1 (active) | 1 (active) | 1 (active) | 1 (active) | 1 (active) | 1 (active) | 1 (active) | 1 (active) | 1 (active) |
| C[C@@H](Oc1cc(-n2cnc3ccc(CN4CCN(C)CC4)cc32)sc1C(N)=O)c1ccccc1C(F)(F)F | ≤ 0.3 µM | ≤ 0.3 µM | ≤ 0.3 µM | ≤ 0.3 µM | ≤ 0.3 µM | ≤ 0.3 µM | 1 (active) | 1 (active) | 1 (active) | 1 (active) | 1 (active) | 1 (active) | 1 (active) | 1 (active) | 1 (active) | 1 (active) | 1 (active) | 1 (active) | 1 (active) | 1 (active) |
| COc1cc(/C=C/c2ccc(OC)cc2OC)cc(OC)c1 | 3 µM | 1 µM | 3 µM | 1 µM | 3 µM | 3 µM | 1 (active) | 1 (active) | 1 (active) | 1 (active) | 1 (active) | 1 (active) | 1 (active) | 1 (active) | 1 (active) | 1 (active) | 1 (active) | 1 (active) | 1 (active) | 1 (active) |
| CO[C@H]1C[C@@H]2CC[C@@H](C)[C@@](O)(O2)C(=O)C(=O)N2CCCC[C@H]2C(=O)O[C@H]([C@H](C)C[C@@H]2CC[C@@H](OC(=O)C(C)(CO)CO)[C@H](OC)C2)CC(=O)[C@H](C)C=C(C)[C@@H](O)[C@@H](OC)C(=O)[C@H](C)C[C@H](C)C=CC=CC=C1C [Temsirolimus] | ≤ 0.3 µM | ≤ 0.3 µM | ≤ 0.3 µM | 3 µM | ≤ 0.3 µM | ≤ 0.3 µM | 1 (active) | 1 (active) | 1 (active) | 1 (active) | 1 (active) | 1 (active) | 1 (active) | 1 (active) | 1 (active) | 1 (active) | 1 (active) | 1 (active) | 1 (active) | 1 (active) |
| O=C(NC(NC(=S)Nc1ccc(F)c([N+](=O)[O-])c1)C(Cl)(Cl)Cl)C(c1ccccc1)c1ccccc1 (stereo not given) | 3 µM | 9 µM | 3 µM | 9 µM | 9 µM | 9 µM | 1 (active) | 1 (active) | 1 (active) | 1 (active) | 1 (active) | 1 (active) | 1 (active) | 1 (active) | 1 (active) | 1 (active) | 1 (active) | 1 (active) | 1 (active) | 1 (active) |
| O=C(NCc1cccc(O)c1)Nc1nc(-c2ccncc2)cs1 [RKI 1447 dihydrochloride] | ≤ 0.3 µM | ≤ 0.3 µM | ≤ 0.3 µM | ≤ 0.3 µM | ≤ 0.3 µM | ≤ 0.3 µM | 1 (active) | 1 (active) | 1 (active) | 1 (active) | 1 (active) | 1 (active) | 1 (active) | 1 (active) | 1 (active) | 1 (active) | 1 (active) | 1 (active) | 1 (active) | 1 (active) |
| Cc1cc(C)cc(C(=O)NOCCCCCC(=O)NO)c1 | ≤ 0.3 µM | ≤ 0.3 µM | ≤ 0.3 µM | 1 µM | ≤ 0.3 µM | 1 µM | 1 (active) | 1 (active) | 1 (active) | 1 (active) | 1 (active) | 1 (active) | 1 (active) | 1 (active) | 1 (active) | 1 (active) | 1 (active) | 1 (active) | 1 (active) | 1 (active) |
| CS(=O)(=O)c1cccc(CNc2nc(Nc3ccc4c(c3)CCC(=O)N4)ncc2C(F)(F)F)c1 | 3 µM | 3 µM | 3 µM | 3 µM | 3 µM | 3 µM | 1 (active) | 1 (active) | 1 (active) | 1 (active) | 1 (active) | 1 (active) | 1 (active) | 1 (active) | 1 (active) | 1 (active) | 1 (active) | 1 (active) | 1 (active) | 1 (active) |
| Cc1cc(Nc2cc(N3CCN(C)CC3)nc(Sc3ccc(NC(=O)C4CC4)cc3)n2)[nH]n1 | ≤ 0.3 µM | ≤ 0.3 µM | ≤ 0.3 µM | ≤ 0.3 µM | ≤ 0.3 µM | ≤ 0.3 µM | 1 (active) | 1 (active) | 1 (active) | 1 (active) | 1 (active) | 1 (active) | 1 (active) | 1 (active) | 1 (active) | 1 (active) | 1 (active) | 1 (active) | 1 (active) | 1 (active) |
